Results taken from PubChem BioAssay (NCI).
Values joined by “and” are separate entries in the source; they are usually repeats but may differ in a detail not shown here. Equal values may be shown once. Compounds without any hit were thinned out: in the full panel of roughly 79,000, 15% have a hit. More than one record can exist for a structure, and the calls need not agree. Active and inactive are the calls of the source. Cut-off read from the data, not from the text of the source: active = growth inhibition above about 70%; inactive = the rest.

Key:
[1] = NCI Yeast Anticancer Drug Screen. Data for the rad50 strain (AID 155);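 note: 0% = growth of vehicle-only cultures of the same strain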; conditions: S. cerevisiae rad50 strain growth inhibition; at 50.0 µM; stronger effect = higher value
Procedure, shortened: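 Readout: growth inhibition relative to vehicle-treated cultures. Compound exposure was carried out in a genetically defined yeast strain deficient in DNA damage repair.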

[2] = NCI Yeast Anticancer Drug Screen. Data for the mec2-1 strain (AID 157); conditions: S. cerevisiae mec2-1 strain, at 50.0 µM, stronger effect = higher value
Procedure, shortened: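 Using mec2-1 yeast: add compound, measure growth, express inhibition versus vehicle-treated cultures.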

[3] = NCI Yeast Anticancer Drug Screen. Data for the sgs1 mgt1 strain (AID 161);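 note: 0% = growth of cultures given vehicle only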; conditions: S. cerevisiae sgs1 mgt1 strain, at 50.0 µM, stronger effect = higher value
Procedure, shortened: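 Yeast cells carrying a defined DNA-repair defect were exposed to test compounds. Growth inhibition was measured relative to vehicle-treated controls.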

[4] = NCI Yeast Anticancer Drug Screen. Data for the cln2 rad14 strain (AID 165);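 note: 0% = growth equal to vehicle treated cultures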; conditions: S. cerevisiae cln2 rad14 strain, at 50.0 µM, stronger effect = higher value
Procedure, shortened: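 Yeast strain cln2 rad14, bearing defects in cell cycle control and DNA repair, serves as the test system; values reflect growth inhibition compared with vehicle.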

[5] = NCI Yeast Anticancer Drug Screen. Data for the bub3 strain (AID 167); conditions: S. cerevisiae bub3 mutant strain, at 50.0 µM, stronger effect = higher value
Procedure, shortened: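 Readout: yeast growth inhibition, expressed relative to vehicle-only wells. The test organism is a mutant strain from a panel with lesions in DNA repair or checkpoint genes.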

[6] = NCI Yeast Anticancer Drug Screen. Data for the mlh1 rad18 strain (AID 175); conditions: S. cerevisiae mlh1 rad18 strain growth inhibition; at 50.0 µM; stronger effect = higher value
Procedure, shortened: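 Steps: expose repair-defective yeast to compound; measure growth; express inhibition against vehicle-treated controls.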

| Structure (SMILES) | growth inhibition [1] | growth inhibition [2] | growth inhibition [3] | growth inhibition [4] | growth inhibition [5] | growth inhibition [6] |
| --- | --- | --- | --- | --- | --- | --- |
| CC(CC(=O)O)C(C(=O)O)C(=O)O (configuration not stated) | 0.4% (inactive) and 7.6% (inactive) | -25.9% (inactive) and 2.4% (inactive) | -33.5% (inactive) and -16.6% (inactive) | -32.2% (inactive) and 0.4% (inactive) | -21.8% (inactive) and 8.7% (inactive) | -18.3% (inactive) and -7.75% (inactive) |
| CCC(C(=O)O)C(=O)O.[NH-]CC[NH-].[Pt+2] | -23.6% (inactive) and -13.2% (inactive) | -8% (inactive) and -3.95% (inactive) | -8.05% (inactive) and -16.4% (inactive) | -29.4% (inactive) and -13.5% (inactive) | 1.3% (inactive) and 2% (inactive) | -10.8% (inactive) and -24% (inactive) |
| OCC(O)C(O)C1OC(O)C(O)C(O)C1O (configuration not stated) | 1.1% (inactive) and -15.8% (inactive) | 0.45% (inactive) and -15.2% (inactive) | 3.1% (inactive) and -4.25% (inactive) | -8.25% (inactive) and -17.1% (inactive) | 0.25% (inactive) and -1.65% (inactive) | 7.85% (inactive) and -7.65% (inactive) |
| C[S+](C)C | -5.65% (inactive) and -0.05% (inactive) | -7.25% (inactive) and -2.1% (inactive) | -2.9% (inactive) and -2% (inactive) | 9.1% (inactive) and -10% (inactive) | 4.4% (inactive) and -7.1% (inactive) | -18.4% (inactive) and 12.5% (inactive) |
| C=C1C(=O)OC2/C=C(/C)C3CC(O)C(C)(CC(OC(=O)/C(C)=C/C)C12)O3 (configuration not stated) | -9.75% (inactive) and -7.75% (inactive) | -12.9% (inactive) and -20.4% (inactive) | -6.85% (inactive) and 0.45% (inactive) | 13.4% (inactive) and 8.45% (inactive) | -5.25% (inactive) and -26.3% (inactive) | -5.35% (inactive) and 2.9% (inactive) |
| Nc1c2c(nc3ccccc13)CCCC2 (tested in a mixture with another compound) | -7.95% (inactive) and -12.2% (inactive) | -20.4% (inactive) and -22.8% (inactive) | -14.9% (inactive) and -14% (inactive) | 9.6% (inactive) and 9.4% (inactive) | -21.2% (inactive) and -18.6% (inactive) | -11.7% (inactive) and -0.1% (inactive) |
| CC(C)C1C=C2CCC3C(C)(C(=O)O)CCCC3(C)C2CC1 (configuration not stated) | 79.6% (active) and 46.2% (inactive) | 68.2% (inactive) and 58.1% (inactive) | 22.8% (inactive) and 48% (inactive) | 73.7% (active) and 65.3% (inactive) | 65.2% (inactive) and 44.9% (inactive) | 81.7% (active) and 49.9% (inactive) |
| CC(=O)NC1CCC(C(F)(F)F)CC1 (configuration not stated) | 9.9% (inactive) and 2.15% (inactive) | 5.75% (inactive) and -5.7% (inactive) | -9.5% (inactive) and -4.95% (inactive) | -6.2% (inactive) and -21.2% (inactive) | -1.75% (inactive) and -2.55% (inactive) | 12.8% (inactive) and 8.05% (inactive) |
| CC(=O)N(O)CCCCCNC(=O)CCC(=O)N(O)CCCCCNC(=O)CCC(=O)N(O)CCCCCN | 12.6% (inactive) and 8% (inactive) | -9.65% (inactive) and -0.45% (inactive) | 2.1% (inactive) and -5.3% (inactive) | 6.9% (inactive) and 5.75% (inactive) | 9.55% (inactive) and 0.5% (inactive) | 11.4% (inactive) and 4.05% (inactive) |
| Cc1ccc(C(C)CCCO)cc1 (configuration not stated) | -11.6% (inactive) and 6.8% (inactive) | -15.4% (inactive) and -21.8% (inactive) | -16.8% (inactive) and -6.55% (inactive) | -6.55% (inactive) and -2.3% (inactive) | -22.2% (inactive) and -6.35% (inactive) | -23.9% (inactive) and -25.9% (inactive) |
| N#Cc1c(-c2ccccc2)cc(-c2ccccc2)n(C2OC(CO)C(O)C(O)C2O)c1=O (configuration not stated) | -14.6% (inactive) and -8.2% (inactive) | -2.85% (inactive) and -9.1% (inactive) | 4.85% (inactive) and -5.85% (inactive) | 1.2% (inactive) and 12.4% (inactive) | 5.65% (inactive) and 8.3% (inactive) | -7.95% (inactive) and -10.8% (inactive) |
| O=P(O)(O)Oc1ccccc1 | -10.4% (inactive) and -8.3% (inactive) | -6.25% (inactive) and 6.05% (inactive) | -16.7% (inactive) and 6.55% (inactive) | -9.8% (inactive) and -9.95% (inactive) | -0.05% (inactive) and -3.3% (inactive) | -12.1% (inactive) and 9.2% (inactive) |
| OC1C2COC(O2)C(O)C1O (configuration not stated) | -0.4% (inactive) and -29.9% (inactive) | -5.45% (inactive) and -7.65% (inactive) | 7.4% (inactive) and -6.7% (inactive) | -16.2% (inactive) and -35% (inactive) | -1.5% (inactive) and 5.9% (inactive) | 7.05% (inactive) and -18.7% (inactive) |
| N=C(N)/C=C\C(=O)O | 1.65% (inactive) and 2.05% (inactive) | -9.35% (inactive) and -13.2% (inactive) | 4.4% (inactive) and -11.1% (inactive) | 17.4% (inactive) and 14.3% (inactive) | -21.4% (inactive) and -33.8% (inactive) | -4.9% (inactive) and -14.8% (inactive) |
| O=C1CC2(CC=CCC23OCCO3)CC(CI)O1 (configuration not stated) | -14.1% (inactive) and 7.75% (inactive) | -8.25% (inactive) and -1.25% (inactive) | 3.1% (inactive) and 24.8% (inactive) | 5.9% (inactive) and 5.1% (inactive) | -10.2% (inactive) and 10.9% (inactive) | 10.7% (inactive) and 9.55% (inactive) |
| NC(=O)CC(N)C(=O)O (configuration not stated) | -4.4% (inactive) and -5.3% (inactive) | -30.1% (inactive) and -1.65% (inactive) | -10.8% (inactive) and -4.4% (inactive) | -1% (inactive) and 11.7% (inactive) | 1.5% (inactive) and -13.7% (inactive) | 0.7% (inactive) and 2.65% (inactive) |
| CCOC(=O)C(N)Cc1ccc(O)cc1 (configuration not stated) | 16% (inactive) and 0.4% (inactive) | 8.05% (inactive) and 6.55% (inactive) | -0.85% (inactive) and -11.8% (inactive) | 6.25% (inactive) and -19.6% (inactive) | 10.7% (inactive) and 1.75% (inactive) | 23.4% (inactive) and -1.7% (inactive) |
| CN(C)CC1COC2Cc3ccccc3C1O2 (configuration not stated) | -43.2% (inactive) and -0.75% (inactive) | -22.1% (inactive) and -20.2% (inactive) | -17.2% (inactive) and -1.65% (inactive) | -46.1% (inactive) and 20.9% (inactive) | -19.1% (inactive) and 21.5% (inactive) | -29.3% (inactive) and 1.95% (inactive) |
| CN(C)C(c1ccccc1)C1COC2Cc3ccccc3C1O2 (configuration not stated) | -8.1% (inactive) and -3.3% (inactive) | -4.55% (inactive) and -11.4% (inactive) | 10.3% (inactive) and -2.85% (inactive) | 2.05% (inactive) and 6.35% (inactive) | -27.2% (inactive) and -19.2% (inactive) | -6.6% (inactive) and -23.6% (inactive) |
| CC(=O)OCC1OC(n2c(=S)n(-c3ccccc3)c(=O)c3cc(Br)ccc32)C(OC(C)=O)C(OC(C)=O)C1OC(C)=O (configuration not stated) | 4.85% (inactive) and -36.2% (inactive) | -1.9% (inactive) and -27.9% (inactive) | 1.4% (inactive) and -26.9% (inactive) | 5.25% (inactive) and 15.2% (inactive) | -14.6% (inactive) and -0.3% (inactive) | 12.5% (inactive) and -19.2% (inactive) |
| CC(C)(SCc1ccccc1)C(N)C(=O)O (configuration not stated) | 8.05% (inactive) and -6.85% (inactive) | 10.3% (inactive) and -17% (inactive) | 1.65% (inactive) and -33.1% (inactive) | 2.2% (inactive) and -33.8% (inactive) | -3.45% (inactive) and -31.3% (inactive) | 6.1% (inactive) and -10.3% (inactive) |
| COc1ccc(C(O)C(NCCO)c2ccc(OC)cc2)cc1 (configuration not stated) | 8.85% (inactive) and -3.55% (inactive) | 12.8% (inactive) and -7.35% (inactive) | 42.7% (inactive) and -3.7% (inactive) | -37.6% (inactive) and -16.8% (inactive) | -2.25% (inactive) and 0.05% (inactive) | 15.7% (inactive) and -28.1% (inactive) |
